Source: PubChem BioAssay (EPA / NIEHS)
Inconclusive results are not listed. The source made the active and inactive calls. The calls were made as follows: active = hit-call score of the fitted dose curve at least 0.9, where 1 is the maximum; inconclusive = response in the unintended direction; inactive = score below 0.9.

Columns and labels:
[1] = target: Adenosine receptor A1 (Bos taurus) (UniProt P28190); assay: NVS_GPCR_bAdoR_NonSelective: NovaScreen (NVS) G Protein-Coupled Receptor Assay for bovine Adenosine Receptor (AdoR), Non-selective Binding (AID 2283244)
Method in brief: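 Bovine striatal membranes, radioligand displacement binding, 1 h after dosing, filter-based scintillation counting. Screened in duplicate at 25 uM, then concentration-response up to 50 uM; loss of specific binding relative to DMSO.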

[2] = target: rat Constitutive Nitric Oxide Synthase (CNOS), Nos1 (gene 24598) (UniProt P29476); assay: NVS_ENZ_rCNOS: NovaScreen (NVS) Enzymatic Assay for rat Constitutive Nitric Oxide Synthase (CNOS) (AID 2283236)
Method in brief: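 Enzyme activity in rat brain membrane preparation, read 1 h after dosing by filter-based radiometric scintillation counting. Primary screen in duplicate at 25 uM; actives (e.g., ≥30% inhibition) then run in concentration-response up to 50 uM.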

[3] = tested on: guinea pig Muscarinic, Peripheral (Mperiperal) Receptor, Non-selective Binding, gene 100379235; assay: NVS_GPCR_gMPeripheral_NonSelective: NovaScreen (NVS) G Protein-Coupled Receptor Assay for guinea pig Muscarinic, Peripheral (Mperiperal) Receptor, Non-selective Binding (AID 2283250)
Protocol: NVS_GPCR_gMPeripheral_NonSelective is a biochemical, single-readout assay that uses extracted gene-proteins from Guinea pig bladder membranes in a tissue-based cell-free assay. Measurements were taken 1 hour after chemical dosing in a 48-well plate.NVS_GPCR_gMPeripheral_NonSelective is one of one assay component(s) measured or calculated from the NVS_GPCR_gMPeripheral_NonSelective assay. It is designed to make measurements of radioligand binding, a form of binding reporter, as detected with scintillation counting signals by Filter-based radiodetection technology.Data from the assay component NVS_GPCR_gMPeripheral_NonSelective was analyzed into 1 assay endpoint. This assay endpoint, NVS_GPCR_gMPeripheral_NonSelective, was analyzed in the positive analysis fitting direction relative to DMSO as the negative control and baseline of activity. Using a type of binding reporter, loss-of-signal activity can be used to understand changes in the binding as they relate to the gene Chrm3. Furthermore, this assay endpoint can be referred to as a primary readout, because the performed assay has only produced 1 assay endpoint. To generalize the intended target to other relatable targets, this assay endpoint is annotated to the gpcr intended target family, where the subfamily is rhodopsin-like receptor.
Binding assays used specific radioligands (tritiated, iodinated) with non-radioactive competitive displacement ligands in agonist or antagonist protocols (as indicated) and various reference compounds and inhibitors to titrate specific binding to receptors and transporters. Most enzyme assays (CYPs, kinases, phosphatases, proteases, HDACs) used recombinant protein and specific substrates (fluorescence mostly, some colorimetric and radioactive) and inhibitors, followed by a biochemical separation of substrate and product. All assays for the biochemical HTS were initially run in duplicate at a single concentration (10 uM for CYP450 assays and 25 uM for all others). Assay-chemical combinations meeting a pre-defined threshold (e.g., 30% inhibition and other criteria defined below) were then run in singleton concentration-response format with maximum concentration of 20 uM for CYPs and 50 uM for all others. Each assay was run with positive and negative controls, and concurrent controls on every plate. The follow-up (secondary) screen tested active chemical-pairs in concentration series, as well as a few additional assays not tested in the primary screen, some selected negative inactives, and several cases re-run in the concentration series for confirmatory purposes.

[4] = target: human Serotonin, 5-Hydroxytryptamine Receptor 2A (5HT2A), HTR2A (gene 3356) (UniProt P28223); assay: NVS_GPCR_h5HT2A: NovaScreen (NVS) G Protein-Coupled Receptor Assay for human Serotonin, 5-Hydroxytryptamine Receptor 2A (5HT2A) (AID 2283249)
Method in brief: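 Human cortex membranes, cell-free radioligand binding; filter-based scintillation read 1.5 h after dosing. Duplicate screen at 25 uM first; displacement of specific binding (loss of signal) versus DMSO.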

[5] = target: guinea pig Leukotriene D4 Receptor (LTD4), CYSLTR1 (gene 100135514) (UniProt Q2NNR5); assay: NVS_GPCR_gLTD4: NovaScreen (NVS) G Protein-Coupled Receptor Assay for guinea pig Leukotriene D4 Receptor (LTD4) (AID 2283248)
Method in brief: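 Radioligand displacement on guinea pig lung membranes, 1 h incubation, filtration and scintillation counting; DMSO as negative control. Duplicate 25 uM primary screen, then singleton concentration-response up to 50 uM.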

[6] = tested on: bovine Angiotensin II Receptor Type 2 (AT2), gene 407157; assay: NVS_GPCR_bAT2: NovaScreen (NVS) G Protein-Coupled Receptor Assay for bovine Angiotensin II Receptor Type 2 (AT2) (AID 2283240)
Method in brief: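 Radioligand displacement on bovine cerebellar membranes, 1 hour incubation, filter-based scintillation counting; loss of signal vs DMSO. Duplicate single-point screen at 25 uM, then concentration-response to 50 uM maximum.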

[7] = tested on: guinea pig Leukotriene B4 Receptor (LTB4), gene 100379538; assay: NVS_GPCR_gLTB4: NovaScreen (NVS) G Protein-Coupled Receptor Assay for guinea pig Leukotriene B4 Receptor (LTB4) (AID 2283247)
Method in brief: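 Radioligand displacement on guinea pig spleen membranes, filter-based scintillation counting 2 h after dosing. Primary duplicate single point at 25 uM; hits over threshold (e.g. 30% inhibition) run in concentration-response up to 50 uM, DMSO baseline.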

[8] = target: bovine Dopamine Receptor (DR), Non-selective Binding, DRD1 (gene 281125) (UniProt Q95136); assay: NVS_GPCR_bDR_NonSelective: NovaScreen (NVS) G Protein-Coupled Receptor Assay for bovine Dopamine Receptor (DR), Non-selective Binding (AID 2283241)
Method in brief: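 Bovine striatal membranes; radioligand displacement read by filtration and scintillation counting 1 h after dosing, loss of signal vs DMSO. Screened in duplicate at 25 uM, then concentration-response for hits.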

[9] = tested on: bovine Histamine 1 Receptor (H1), gene 281231; assay: NVS_GPCR_bH1: NovaScreen (NVS) G Protein-Coupled Receptor Assay for bovine Histamine 1 Receptor (H1) (AID 2283246)
Method in brief: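 Radioligand displacement on bovine cerebellar membranes, 1 h after dosing, filter-based scintillation read-out; loss of signal vs DMSO. Duplicate single-concentration screen at 25 uM, then concentration-response up to 50 uM for hits.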

[10] = target: rat Catechol-O-Methyl Transferase (COMT), Comt (gene 24267) (UniProt P22734); assay: NVS_ENZ_rCOMT: NovaScreen (NVS) Enzymatic Assay for rat Catechol-O-Methyl Transferase (COMT) (AID 2283235)
Method in brief: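 Cell-free enzyme activity with protein extracted from rat dorsal striatum, measured by HPLC with absorbance detection. Compounds screened at 25 uM in duplicate; actives then run in concentration-response up to 50 uM, loss of signal versus DMSO.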

Sequence of rat Constitutive Nitric Oxide Synthase (CNOS), Nos1 (gene 24598) (P29476 whole entry, looked up): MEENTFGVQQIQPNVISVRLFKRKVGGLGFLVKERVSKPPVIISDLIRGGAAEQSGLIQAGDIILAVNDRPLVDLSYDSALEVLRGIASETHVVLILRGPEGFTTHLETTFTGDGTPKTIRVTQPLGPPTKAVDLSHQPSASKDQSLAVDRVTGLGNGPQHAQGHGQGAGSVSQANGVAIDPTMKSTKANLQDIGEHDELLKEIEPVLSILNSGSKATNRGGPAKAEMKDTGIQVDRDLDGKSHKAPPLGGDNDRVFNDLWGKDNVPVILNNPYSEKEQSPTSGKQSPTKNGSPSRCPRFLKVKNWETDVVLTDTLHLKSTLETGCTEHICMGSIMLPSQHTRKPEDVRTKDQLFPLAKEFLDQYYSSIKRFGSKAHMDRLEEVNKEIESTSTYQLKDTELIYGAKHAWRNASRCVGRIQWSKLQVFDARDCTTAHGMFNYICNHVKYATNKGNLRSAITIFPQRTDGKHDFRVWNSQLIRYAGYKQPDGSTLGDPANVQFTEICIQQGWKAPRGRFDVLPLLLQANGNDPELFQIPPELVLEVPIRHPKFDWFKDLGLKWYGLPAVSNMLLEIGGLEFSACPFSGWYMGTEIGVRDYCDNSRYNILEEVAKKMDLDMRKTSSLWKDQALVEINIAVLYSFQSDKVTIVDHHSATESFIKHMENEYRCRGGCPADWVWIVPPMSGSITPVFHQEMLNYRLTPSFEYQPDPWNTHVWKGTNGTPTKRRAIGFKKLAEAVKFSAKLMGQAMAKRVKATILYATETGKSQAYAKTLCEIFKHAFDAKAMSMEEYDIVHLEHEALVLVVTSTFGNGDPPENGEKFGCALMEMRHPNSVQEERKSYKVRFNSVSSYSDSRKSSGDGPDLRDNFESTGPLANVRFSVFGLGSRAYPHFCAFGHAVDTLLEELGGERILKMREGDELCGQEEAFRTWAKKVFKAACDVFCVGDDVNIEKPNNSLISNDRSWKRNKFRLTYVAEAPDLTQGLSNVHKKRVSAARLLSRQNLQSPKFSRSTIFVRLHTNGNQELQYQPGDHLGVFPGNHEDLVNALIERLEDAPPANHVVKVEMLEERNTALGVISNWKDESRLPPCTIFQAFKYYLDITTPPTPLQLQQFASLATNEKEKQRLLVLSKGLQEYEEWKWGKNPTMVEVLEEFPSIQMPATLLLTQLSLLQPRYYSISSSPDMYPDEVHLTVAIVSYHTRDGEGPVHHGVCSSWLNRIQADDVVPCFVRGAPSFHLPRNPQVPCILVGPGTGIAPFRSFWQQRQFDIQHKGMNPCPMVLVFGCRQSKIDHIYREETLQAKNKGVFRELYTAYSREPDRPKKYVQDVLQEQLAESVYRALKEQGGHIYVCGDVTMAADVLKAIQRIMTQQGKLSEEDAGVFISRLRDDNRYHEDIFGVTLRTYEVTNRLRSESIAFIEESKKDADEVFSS
Sequence of human Serotonin, 5-Hydroxytryptamine Receptor 2A (5HT2A), HTR2A (gene 3356) (P28223 whole entry, looked up): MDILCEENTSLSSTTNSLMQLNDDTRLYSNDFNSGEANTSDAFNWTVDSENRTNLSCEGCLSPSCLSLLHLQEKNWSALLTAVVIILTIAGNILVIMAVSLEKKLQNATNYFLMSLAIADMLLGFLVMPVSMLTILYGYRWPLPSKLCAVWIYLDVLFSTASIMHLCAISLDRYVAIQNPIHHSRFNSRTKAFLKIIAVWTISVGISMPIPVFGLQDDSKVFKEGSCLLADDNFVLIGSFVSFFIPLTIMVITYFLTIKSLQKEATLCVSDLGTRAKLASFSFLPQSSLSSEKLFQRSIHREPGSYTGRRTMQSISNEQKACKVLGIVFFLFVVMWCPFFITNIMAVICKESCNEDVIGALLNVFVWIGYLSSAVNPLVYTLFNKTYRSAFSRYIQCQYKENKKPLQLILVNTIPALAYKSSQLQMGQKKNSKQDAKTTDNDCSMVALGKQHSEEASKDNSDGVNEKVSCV
Sequence of Adenosine receptor A1 (Bos taurus) (P28190 whole entry, looked up): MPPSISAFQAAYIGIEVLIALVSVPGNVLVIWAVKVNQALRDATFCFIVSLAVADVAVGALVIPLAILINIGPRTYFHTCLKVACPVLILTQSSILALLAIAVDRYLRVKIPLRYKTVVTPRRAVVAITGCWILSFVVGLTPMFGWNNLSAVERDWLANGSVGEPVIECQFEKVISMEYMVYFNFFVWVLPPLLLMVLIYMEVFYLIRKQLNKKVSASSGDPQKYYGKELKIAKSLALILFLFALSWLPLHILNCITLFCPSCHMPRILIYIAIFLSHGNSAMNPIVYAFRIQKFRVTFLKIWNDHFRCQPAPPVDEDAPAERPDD
Sequence of bovine Dopamine Receptor (DR), Non-selective Binding, DRD1 (gene 281125) (Q95136 whole entry, looked up): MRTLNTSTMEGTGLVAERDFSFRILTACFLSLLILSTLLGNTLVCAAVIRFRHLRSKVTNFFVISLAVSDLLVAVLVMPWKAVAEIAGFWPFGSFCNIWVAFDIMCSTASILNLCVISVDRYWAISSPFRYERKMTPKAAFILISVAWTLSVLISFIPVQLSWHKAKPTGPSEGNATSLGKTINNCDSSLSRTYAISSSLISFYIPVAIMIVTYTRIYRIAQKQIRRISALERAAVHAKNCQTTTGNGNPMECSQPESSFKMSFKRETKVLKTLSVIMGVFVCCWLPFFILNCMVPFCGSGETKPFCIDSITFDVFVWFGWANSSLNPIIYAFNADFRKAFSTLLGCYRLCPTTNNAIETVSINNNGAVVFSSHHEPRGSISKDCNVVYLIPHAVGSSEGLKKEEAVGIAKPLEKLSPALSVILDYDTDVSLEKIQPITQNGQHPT
Sequence of rat Catechol-O-Methyl Transferase (COMT), Comt (gene 24267) (P22734 whole entry, looked up): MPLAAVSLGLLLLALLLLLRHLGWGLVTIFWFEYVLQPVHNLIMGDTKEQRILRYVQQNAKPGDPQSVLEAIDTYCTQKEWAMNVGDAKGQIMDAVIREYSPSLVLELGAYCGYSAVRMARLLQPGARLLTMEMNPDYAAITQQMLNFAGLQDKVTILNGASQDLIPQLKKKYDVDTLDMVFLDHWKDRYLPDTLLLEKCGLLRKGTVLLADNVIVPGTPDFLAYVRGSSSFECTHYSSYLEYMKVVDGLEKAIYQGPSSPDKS
Sequence of guinea pig Leukotriene D4 Receptor (LTD4), CYSLTR1 (gene 100135514) (Q2NNR5 whole entry, looked up): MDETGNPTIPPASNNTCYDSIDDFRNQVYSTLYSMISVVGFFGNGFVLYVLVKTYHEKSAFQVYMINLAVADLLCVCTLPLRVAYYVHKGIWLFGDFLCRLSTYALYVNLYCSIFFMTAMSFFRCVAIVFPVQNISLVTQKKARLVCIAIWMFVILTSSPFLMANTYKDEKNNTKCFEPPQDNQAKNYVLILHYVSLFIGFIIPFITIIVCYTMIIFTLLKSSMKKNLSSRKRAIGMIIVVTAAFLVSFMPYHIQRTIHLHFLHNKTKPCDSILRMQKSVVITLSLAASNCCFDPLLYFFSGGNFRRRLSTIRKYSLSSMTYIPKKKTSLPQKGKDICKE

Cc1ccc(C)c(O)c1
outcome [1]: inactive

Cn1c(=O)c2c(ncn2C)n(C)c1=O
AC50 [1]: 25 µM (active)

CC(C)=CCCC(C)=CC=O
outcome [2]: inactive

COCCOc1cc2cc(C(=O)NC3CCN(C(C)C)CC3)n(CC(=O)Nc3ccc(Cl)cn3)c2cn1
outcome [3]: inactive

CC(C)=CCCC(C)CCO (stereo unspecified)
outcome [2]: inactive

CCOC(=O)COc1ccc2c(c1)CC(NCC(O)c1cccc(Cl)c1)CC2 (stereo unspecified)
AC50 [4]: 12.1 µM (active) | AC50 [3]: 22.9 µM (active)

CCc1cc(SCc2sc(-c3ccc(C(F)(F)F)cc3)nc2CN2CCN(c3ccc(OC)cc3)CC2)ccc1OCC(=O)O
outcome [5]: inactive | outcome [4]: inactive

O=C(NS(=O)(=O)/C=C/c1ccccc1)c1ccc(F)cc1Cl
AC50 [6]: 15 µM (active) | AC50 [7]: 12.4 µM (active)

CCCN(C1CCN(C(=O)C2CCNCC2)CC1)[C@@H]1CCc2ccc(OC)cc2C1
AC50 [8]: 8.91 µM (active) | AC50 [9]: 11.6 µM (active) | AC50 [7]: 9.93 µM (active) | AC50 [3]: 0.00229 µM (active)

CCOc1cccc(-n2cc(C(=O)N3CCN(c4cc(C(=O)O)c5ccccc5c4)CC3)nc2-c2ccc(C)cc2)c1
outcome [1]: inactive | AC50 [5]: 19.8 µM (active)

CNS(=O)(=O)c1cc(C(=O)N2CCC(CCN3C4CCC3CC(n3c(C)nc5ccccc53)C4)(c3cccc(F)c3)CC2)c(Cl)cc1F (stereo unspecified)
outcome [6]: inactive | AC50 [4]: 1.52 µM (active) | AC50 [3]: 5.36 µM (active)

O=C(CCCCCCCCc1cccnc1)N1CCC(C=C(c2ccccc2)c2ccccc2)CC1
outcome [7]: inactive | outcome [4]: inactive

CCN(C(=O)c1cc(C)cc(OC[C@H](C)Nc2ccncc2)c1)C(C)C
outcome [4]: inactive

Nc1ccc(Nc2ccccc2)cc1
outcome [3]: inactive

Cc1[nH]cnc1C[C@H]1CCc2c(C)c3ccccc3n2C1=O
AC50 [8]: 8.58 µM (active) | AC50 [4]: 1.45 µM (active) | AC50 [3]: 10.5 µM (active)

CCn1nc(Cc2ccccc2)cc1C1CCN(C[C@H]2C[C@H](N(C)[C@@H](C(=O)O)C(C)C)C[C@@H]2c2cccc(F)c2)CC1
AC50 [8]: 18.6 µM (active)

O=C(O)c1cccc(Oc2ccccc2)c1
outcome [7]: inactive

O=C(O)CCN(C1(C(=O)NO)CCCC1)S(=O)(=O)c1ccc(Oc2ccc(F)cc2)cc1
AC50 [7]: 0.951 µM (active)

COc1ccc(/C=C/S(=O)(=O)NC(=O)c2ccc(C)cc2Cl)cc1
AC50 [6]: 15.2 µM (active) | outcome [7]: inactive

CN(C)c1ccc(N=NS(=O)(=O)O)cc1
outcome [2]: inactive

COc1cccc(-c2ccc(/C=C\CN3CCCCCC3)cc2Cl)c1
AC50 [2]: 29.9 µM (active) | AC50 [8]: 36.4 µM (active) | AC50 [9]: 8.81 µM (active) | AC50 [4]: 15.8 µM (active) | AC50 [3]: 11.1 µM (active)

O=C(OC[C@H]1O[C@@H](OC(=O)c2cc(O)c(O)c(OC(=O)c3cc(O)c(O)c(O)c3)c2)[C@H](OC(=O)c2cc(O)c(O)c(OC(=O)c3cc(O)c(O)c(O)c3)c2)[C@@H](OC(=O)c2cc(O)c(O)c(OC(=O)c3cc(O)c(O)c(O)c3)c2)[C@@H]1OC(=O)c1cc(O)c(O)c(OC(=O)c2cc(O)c(O)c(O)c2)c1)c1cc(O)c(O)c(OC(=O)c2cc(O)c(O)c(O)c2)c1
AC50 [10]: 0.371 µM (active) | outcome [7]: inactive

CC[C@H]1CC[C@H](NCc2cc3c(cc2OC)[C@H]2C[C@H]2C(=O)N3C)[C@H](c2ccccc2)N1
AC50 [4]: 9.49 µM (active) | AC50 [3]: 1.05 µM (active)

COc1ccc2sc(C(=O)Nc3nnn[nH]3)c(OC(C)C)c2c1
outcome [7]: inactive

CC1(C)C(=O)N(Br)C(=O)N1Br
AC50 [2]: 12.2 µM (active) | AC50 [4]: 25 µM (active)

CCOC(=O)c1ccc(C2CCC(NC[C@H](O)COc3ccc(O)c(NS(C)(=O)=O)c3)CC2)cc1 (stereo partly specified)
AC50 [8]: 1.24 µM (active) | AC50 [4]: 23.4 µM (active) | AC50 [3]: 23.4 µM (active)

CC/C(=C\C(=N/O)C(N)=O)C(C)[N+](=O)[O-] (stereo unspecified)
outcome [2]: inactive | outcome [4]: inactive

O=c1[nH]c2ccc(S(=O)CCN3CCC(Cc4ccc(F)cc4)CC3)cc2o1 (stereo unspecified)
outcome [2]: inactive | AC50 [8]: 6.78 µM (active) | AC50 [9]: 3.91 µM (active) | AC50 [4]: 2.59 µM (active)

CC1=CC(=O)CC(C)(C)C1
outcome [2]: inactive

CC(C)CCO
outcome [10]: inactive
